Experimental data from the supplement of paper PMC11732987, “Enantioselective OTUD7B fragment discovery through chemoproteomics screening and high-throughput optimisation” (Communications Chemistry, 2025).

Columns and labels:
Assay in all cases: log2 ratio of Biotin-Ahx-Ub-VS probe labelling (fragment/DMSO); higher = less target engagement (more negative = stronger competition), active = hit call of the paper (q ≤ 0.05, log2 ratio ≤ -1)
Conditions in all cases: compound concentration: 200 uM; treatment time: 3 h
USP19 = target: T1, USP19 (UniProt O94966)
T1 sequence (whole entry): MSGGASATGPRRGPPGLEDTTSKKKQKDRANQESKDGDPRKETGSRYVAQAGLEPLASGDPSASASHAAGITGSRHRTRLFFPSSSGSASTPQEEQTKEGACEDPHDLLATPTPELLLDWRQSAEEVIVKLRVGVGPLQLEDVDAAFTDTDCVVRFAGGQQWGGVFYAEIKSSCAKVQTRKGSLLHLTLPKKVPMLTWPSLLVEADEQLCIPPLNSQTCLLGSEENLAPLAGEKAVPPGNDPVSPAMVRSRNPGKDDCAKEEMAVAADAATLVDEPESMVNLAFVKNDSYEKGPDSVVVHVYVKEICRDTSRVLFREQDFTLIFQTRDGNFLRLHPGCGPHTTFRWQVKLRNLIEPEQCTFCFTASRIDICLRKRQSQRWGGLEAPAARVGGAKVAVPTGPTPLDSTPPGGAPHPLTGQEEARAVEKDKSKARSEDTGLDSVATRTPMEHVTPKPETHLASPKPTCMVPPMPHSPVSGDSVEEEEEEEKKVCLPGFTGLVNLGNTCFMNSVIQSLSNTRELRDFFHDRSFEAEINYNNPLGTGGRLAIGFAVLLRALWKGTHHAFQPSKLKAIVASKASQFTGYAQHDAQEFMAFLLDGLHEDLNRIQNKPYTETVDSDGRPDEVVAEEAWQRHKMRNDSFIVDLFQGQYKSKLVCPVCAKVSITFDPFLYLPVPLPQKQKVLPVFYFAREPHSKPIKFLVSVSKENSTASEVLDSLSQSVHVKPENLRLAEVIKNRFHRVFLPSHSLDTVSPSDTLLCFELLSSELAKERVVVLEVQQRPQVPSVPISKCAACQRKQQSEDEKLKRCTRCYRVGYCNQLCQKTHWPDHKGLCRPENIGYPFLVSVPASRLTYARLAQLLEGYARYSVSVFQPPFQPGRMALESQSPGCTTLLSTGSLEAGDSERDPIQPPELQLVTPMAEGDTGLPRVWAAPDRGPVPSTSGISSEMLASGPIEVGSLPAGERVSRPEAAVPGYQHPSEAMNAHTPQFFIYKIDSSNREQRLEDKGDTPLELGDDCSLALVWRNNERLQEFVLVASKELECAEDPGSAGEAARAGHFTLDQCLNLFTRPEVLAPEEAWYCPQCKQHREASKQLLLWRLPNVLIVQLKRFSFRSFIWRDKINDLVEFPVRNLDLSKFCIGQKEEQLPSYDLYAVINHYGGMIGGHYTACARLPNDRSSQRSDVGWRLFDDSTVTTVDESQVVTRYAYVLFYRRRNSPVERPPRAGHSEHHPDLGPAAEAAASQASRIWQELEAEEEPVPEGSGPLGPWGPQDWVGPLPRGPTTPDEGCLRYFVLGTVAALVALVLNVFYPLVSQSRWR
In short: (§1)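 HEK293T lysate in Tris/CHAPS/IGEPAL buffer with protease inhibitors (495 µg per sample) was given fragment at 200 µM or vehicle for 3 h, in triplicate. It then received Biotin-Ahx-Ub-VS at 0.5 µM final for 1 h. Labelled DUBs were NeutrAvidin-enriched, digested with LysC and trypsin, and run by diaPASEF LC-MS/MS. Values are average log2 fragment/vehicle ratios by unpaired t-test on global-median-normalised Spectronaut quantities of proteins with ≥2 unique peptides.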

USP22 = target: T2, USP22 (UniProt Q9UPT9)
T2 sequence (whole entry): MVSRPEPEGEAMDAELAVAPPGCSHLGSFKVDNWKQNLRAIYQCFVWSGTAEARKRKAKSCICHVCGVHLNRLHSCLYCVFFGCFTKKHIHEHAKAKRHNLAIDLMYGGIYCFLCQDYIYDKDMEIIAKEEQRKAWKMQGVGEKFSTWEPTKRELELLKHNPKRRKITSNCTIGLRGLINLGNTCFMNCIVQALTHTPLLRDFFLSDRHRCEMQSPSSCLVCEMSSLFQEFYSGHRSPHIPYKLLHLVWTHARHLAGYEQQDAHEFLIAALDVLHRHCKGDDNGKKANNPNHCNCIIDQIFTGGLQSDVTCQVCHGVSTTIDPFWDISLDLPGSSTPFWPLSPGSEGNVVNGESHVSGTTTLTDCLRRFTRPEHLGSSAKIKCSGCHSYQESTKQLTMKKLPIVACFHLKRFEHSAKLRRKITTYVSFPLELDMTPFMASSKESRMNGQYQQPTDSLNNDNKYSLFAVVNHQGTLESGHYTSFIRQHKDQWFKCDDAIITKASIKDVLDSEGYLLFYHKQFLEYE
In short: as §1

USP24 = USP24 (UniProt Q9UPU5)
Chain of USP24 (Q9UPU5 whole entry): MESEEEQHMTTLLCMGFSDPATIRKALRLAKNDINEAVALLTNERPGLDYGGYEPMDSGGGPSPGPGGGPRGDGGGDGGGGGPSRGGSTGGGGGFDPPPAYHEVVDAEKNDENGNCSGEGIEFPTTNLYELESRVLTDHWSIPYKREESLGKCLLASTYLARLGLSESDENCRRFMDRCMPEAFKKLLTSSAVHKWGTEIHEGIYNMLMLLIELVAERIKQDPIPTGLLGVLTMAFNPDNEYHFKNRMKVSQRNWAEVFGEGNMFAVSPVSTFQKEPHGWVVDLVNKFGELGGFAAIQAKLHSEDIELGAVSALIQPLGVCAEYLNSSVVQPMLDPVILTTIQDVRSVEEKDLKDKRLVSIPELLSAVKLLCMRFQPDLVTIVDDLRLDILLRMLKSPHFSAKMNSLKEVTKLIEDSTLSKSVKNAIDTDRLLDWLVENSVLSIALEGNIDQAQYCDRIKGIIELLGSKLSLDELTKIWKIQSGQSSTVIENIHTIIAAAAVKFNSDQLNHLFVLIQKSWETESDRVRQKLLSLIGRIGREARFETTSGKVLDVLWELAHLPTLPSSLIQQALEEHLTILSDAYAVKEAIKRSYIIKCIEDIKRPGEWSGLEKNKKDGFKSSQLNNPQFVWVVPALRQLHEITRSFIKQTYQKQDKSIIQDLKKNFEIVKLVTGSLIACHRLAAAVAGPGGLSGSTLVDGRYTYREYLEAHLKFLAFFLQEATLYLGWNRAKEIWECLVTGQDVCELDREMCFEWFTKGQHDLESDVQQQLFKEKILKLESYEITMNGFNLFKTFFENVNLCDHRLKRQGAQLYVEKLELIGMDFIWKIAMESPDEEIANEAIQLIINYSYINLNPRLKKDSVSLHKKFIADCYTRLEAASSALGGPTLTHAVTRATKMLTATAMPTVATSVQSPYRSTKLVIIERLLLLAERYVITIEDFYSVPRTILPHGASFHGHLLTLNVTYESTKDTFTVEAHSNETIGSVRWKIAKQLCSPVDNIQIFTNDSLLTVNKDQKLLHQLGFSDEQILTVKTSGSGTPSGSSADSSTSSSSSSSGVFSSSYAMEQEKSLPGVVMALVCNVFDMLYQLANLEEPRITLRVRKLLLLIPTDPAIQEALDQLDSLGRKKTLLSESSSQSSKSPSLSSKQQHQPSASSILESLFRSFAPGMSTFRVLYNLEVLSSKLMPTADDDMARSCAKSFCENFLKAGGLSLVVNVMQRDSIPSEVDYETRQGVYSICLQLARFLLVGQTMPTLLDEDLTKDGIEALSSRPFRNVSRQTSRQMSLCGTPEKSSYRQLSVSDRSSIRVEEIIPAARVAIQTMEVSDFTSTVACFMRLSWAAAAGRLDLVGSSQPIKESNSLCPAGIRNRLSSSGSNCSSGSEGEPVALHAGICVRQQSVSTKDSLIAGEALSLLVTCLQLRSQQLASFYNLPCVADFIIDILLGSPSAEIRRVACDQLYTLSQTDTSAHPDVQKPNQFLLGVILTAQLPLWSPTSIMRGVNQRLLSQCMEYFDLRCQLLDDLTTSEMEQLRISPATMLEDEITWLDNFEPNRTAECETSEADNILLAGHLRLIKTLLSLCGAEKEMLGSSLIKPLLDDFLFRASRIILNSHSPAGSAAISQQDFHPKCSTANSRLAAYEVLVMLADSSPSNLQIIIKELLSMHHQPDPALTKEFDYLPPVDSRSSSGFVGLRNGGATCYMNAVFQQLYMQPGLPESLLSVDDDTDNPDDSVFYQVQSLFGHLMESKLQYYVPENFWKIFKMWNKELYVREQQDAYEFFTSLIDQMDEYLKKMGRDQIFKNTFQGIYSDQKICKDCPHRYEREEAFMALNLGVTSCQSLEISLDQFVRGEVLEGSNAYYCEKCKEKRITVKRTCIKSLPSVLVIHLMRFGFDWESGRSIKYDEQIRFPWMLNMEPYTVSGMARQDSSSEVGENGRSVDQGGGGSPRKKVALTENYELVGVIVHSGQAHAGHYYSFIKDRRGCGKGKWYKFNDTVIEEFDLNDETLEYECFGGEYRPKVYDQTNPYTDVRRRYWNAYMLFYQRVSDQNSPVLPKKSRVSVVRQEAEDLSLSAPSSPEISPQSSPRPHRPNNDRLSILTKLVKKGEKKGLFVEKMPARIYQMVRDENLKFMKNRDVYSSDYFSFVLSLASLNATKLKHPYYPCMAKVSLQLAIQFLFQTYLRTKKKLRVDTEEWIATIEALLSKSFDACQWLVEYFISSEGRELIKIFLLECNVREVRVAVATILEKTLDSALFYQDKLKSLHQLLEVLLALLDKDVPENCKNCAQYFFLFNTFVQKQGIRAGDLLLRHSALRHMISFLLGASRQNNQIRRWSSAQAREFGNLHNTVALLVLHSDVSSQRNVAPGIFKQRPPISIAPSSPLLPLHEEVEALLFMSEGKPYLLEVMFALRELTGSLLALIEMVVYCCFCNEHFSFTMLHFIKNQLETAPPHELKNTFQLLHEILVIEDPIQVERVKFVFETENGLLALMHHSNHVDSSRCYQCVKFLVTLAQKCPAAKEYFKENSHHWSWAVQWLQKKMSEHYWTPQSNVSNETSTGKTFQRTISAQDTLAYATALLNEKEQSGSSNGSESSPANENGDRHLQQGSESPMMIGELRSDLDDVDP
In short: as §1

USP25 = target: T3, USP25 (UniProt Q9UHP3)
T3 sequence (whole entry): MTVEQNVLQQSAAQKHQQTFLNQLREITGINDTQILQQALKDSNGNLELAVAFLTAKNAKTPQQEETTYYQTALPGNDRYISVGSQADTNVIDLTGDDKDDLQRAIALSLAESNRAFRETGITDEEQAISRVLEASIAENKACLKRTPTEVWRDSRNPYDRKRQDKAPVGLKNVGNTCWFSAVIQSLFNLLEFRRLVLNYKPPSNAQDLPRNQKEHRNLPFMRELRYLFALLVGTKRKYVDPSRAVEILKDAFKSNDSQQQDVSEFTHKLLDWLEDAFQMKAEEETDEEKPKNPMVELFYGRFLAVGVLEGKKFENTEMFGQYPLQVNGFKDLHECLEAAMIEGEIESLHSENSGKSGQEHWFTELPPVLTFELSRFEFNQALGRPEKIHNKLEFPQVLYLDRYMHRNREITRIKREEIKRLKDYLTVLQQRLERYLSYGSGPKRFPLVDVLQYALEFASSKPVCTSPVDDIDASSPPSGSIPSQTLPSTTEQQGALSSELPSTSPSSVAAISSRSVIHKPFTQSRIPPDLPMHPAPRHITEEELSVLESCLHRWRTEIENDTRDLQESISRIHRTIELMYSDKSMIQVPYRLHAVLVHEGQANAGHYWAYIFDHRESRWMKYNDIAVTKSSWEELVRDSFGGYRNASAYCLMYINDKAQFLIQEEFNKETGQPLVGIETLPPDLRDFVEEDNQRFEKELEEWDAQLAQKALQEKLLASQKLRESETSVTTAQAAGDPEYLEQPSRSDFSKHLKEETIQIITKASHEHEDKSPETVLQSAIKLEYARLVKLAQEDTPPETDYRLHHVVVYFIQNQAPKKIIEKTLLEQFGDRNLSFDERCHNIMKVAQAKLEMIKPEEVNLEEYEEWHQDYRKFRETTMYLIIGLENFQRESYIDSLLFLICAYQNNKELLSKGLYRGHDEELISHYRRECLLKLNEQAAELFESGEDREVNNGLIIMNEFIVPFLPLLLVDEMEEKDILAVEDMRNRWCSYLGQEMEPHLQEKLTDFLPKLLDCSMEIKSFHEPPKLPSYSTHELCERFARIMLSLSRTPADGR
In short: as §1

USP28 = target: T4, USP28 (UniProt Q96RU2)
T4 sequence (whole entry): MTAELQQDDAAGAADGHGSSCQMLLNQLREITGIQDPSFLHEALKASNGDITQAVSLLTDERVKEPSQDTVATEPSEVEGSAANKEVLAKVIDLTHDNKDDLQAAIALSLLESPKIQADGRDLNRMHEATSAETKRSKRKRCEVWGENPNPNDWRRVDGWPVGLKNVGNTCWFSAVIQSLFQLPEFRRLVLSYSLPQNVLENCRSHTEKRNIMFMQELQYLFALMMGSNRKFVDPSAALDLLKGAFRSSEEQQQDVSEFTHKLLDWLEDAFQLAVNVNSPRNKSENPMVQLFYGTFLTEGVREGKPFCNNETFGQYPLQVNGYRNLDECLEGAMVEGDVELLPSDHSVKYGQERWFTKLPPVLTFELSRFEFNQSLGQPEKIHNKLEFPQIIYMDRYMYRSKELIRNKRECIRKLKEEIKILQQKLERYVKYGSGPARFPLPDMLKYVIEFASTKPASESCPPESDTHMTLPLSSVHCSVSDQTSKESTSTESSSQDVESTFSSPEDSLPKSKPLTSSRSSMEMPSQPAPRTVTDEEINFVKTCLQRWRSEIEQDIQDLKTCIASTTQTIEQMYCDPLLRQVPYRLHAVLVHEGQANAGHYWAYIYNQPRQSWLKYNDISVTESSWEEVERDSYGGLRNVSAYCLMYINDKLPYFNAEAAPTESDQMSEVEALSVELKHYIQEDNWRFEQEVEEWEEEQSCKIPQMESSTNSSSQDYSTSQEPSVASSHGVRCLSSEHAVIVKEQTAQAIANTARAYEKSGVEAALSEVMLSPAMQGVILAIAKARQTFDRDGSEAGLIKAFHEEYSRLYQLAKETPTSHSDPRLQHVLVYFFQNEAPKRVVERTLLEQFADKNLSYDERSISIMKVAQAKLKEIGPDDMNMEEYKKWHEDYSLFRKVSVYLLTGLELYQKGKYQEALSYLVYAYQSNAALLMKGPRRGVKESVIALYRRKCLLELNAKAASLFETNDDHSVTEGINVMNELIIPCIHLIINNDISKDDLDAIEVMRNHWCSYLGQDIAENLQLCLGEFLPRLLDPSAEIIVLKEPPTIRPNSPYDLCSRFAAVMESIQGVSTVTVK
In short: as §1

Measured: log2 ratio of Biotin-Ahx-Ub-VS probe labelling

Cc1ccc(N2CCC(NC(=O)CCl)C2=O)cc1 (stereo not given)
inactive: USP19 0.0818 | USP22 -0.233 | USP24 0.141 | USP25 0.0471 | USP28 -0.0346
